Holding throughout (design): scale not given: direction of the effect not stated beside the values
In experiment [1] the target is Protein translocase subunit SecA (Escherichia coli (strain K12)) (UniProt P10408). Briefly: Assay to Identify E. coli SecA ATPase Inhibitors. It is filed as functional. The note with it: 30 µM.
In experiment [2] the target is T1, Ubiquitin-activating enzyme e1, putative (Leishmania donovani (strain BPK282A1)) (UniProt E9BSI1).
T1 sequence (whole entry): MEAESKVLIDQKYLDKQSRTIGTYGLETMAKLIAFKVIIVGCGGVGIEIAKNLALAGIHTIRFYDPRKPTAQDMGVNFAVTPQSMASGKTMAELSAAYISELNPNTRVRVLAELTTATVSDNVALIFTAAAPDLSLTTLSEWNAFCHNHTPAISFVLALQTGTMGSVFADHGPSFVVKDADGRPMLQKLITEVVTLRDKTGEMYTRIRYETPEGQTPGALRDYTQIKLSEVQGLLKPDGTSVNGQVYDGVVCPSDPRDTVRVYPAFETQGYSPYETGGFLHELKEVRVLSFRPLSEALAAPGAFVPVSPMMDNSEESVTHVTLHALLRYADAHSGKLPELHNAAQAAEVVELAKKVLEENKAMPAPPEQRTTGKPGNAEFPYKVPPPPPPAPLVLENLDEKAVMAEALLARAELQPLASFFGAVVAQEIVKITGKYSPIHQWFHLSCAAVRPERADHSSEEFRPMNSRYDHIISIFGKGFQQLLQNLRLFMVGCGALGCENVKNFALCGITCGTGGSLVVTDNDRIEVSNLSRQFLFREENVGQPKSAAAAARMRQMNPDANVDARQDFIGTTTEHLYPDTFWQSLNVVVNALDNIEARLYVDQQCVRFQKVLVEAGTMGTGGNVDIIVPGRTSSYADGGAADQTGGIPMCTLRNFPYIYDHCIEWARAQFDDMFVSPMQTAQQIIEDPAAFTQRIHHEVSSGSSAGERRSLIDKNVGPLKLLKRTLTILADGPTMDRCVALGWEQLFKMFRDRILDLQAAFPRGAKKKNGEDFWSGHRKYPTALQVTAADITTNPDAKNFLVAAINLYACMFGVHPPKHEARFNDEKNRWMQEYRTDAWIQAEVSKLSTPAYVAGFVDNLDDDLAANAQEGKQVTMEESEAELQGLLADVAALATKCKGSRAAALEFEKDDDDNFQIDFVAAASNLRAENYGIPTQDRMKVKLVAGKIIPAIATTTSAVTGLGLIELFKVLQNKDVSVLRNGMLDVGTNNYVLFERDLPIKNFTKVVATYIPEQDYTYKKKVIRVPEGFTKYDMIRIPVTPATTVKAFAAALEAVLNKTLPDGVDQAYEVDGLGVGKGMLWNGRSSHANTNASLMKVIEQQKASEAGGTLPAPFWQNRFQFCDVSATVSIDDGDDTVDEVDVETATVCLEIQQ
The experiment can be described thus: Leishmania donovani Ubiquitin Activating Enzyme (LdE1). It counts as functional. The note with it: 30 µM.

Experiment [3] deals with AMP-activated protein kinase, AMPK (Homo sapiens) (UniProt P54646+O43741+P54619+Q9UGJ0+Q9Y478+Q13131+Q9UGI9). Briefly: AMP-dependent Kinase enzyme assay. An in vitro enzyme assay that detects ADP turnover that is directly proportional to AMPK activity. This uses naive AMPK that is activated during the assay with MK-8722. Conditions: 30 µM. It is filed as functional.
Experiment [4] addresses Sialic acid-binding Ig-like lectin 9 (Homo sapiens) (UniProt Q9Y336). Briefly: Hs-Siglec9 ALPHAscreen SOP 20170721. The note with it: 10 µM.
The test system of experiment [5] is Trypanosoma cruzi. The experiment can be described thus: Trypanosoma cruzi phosphomannomutase and mannose-1-phosphate guanylyltransferase assay. It is filed as functional. Conditions: 10 µM.
The target in experiment [6] is T2, Arginase-2, mitochondrial (Homo sapiens) (UniProt P78540).
T2 sequence (whole entry): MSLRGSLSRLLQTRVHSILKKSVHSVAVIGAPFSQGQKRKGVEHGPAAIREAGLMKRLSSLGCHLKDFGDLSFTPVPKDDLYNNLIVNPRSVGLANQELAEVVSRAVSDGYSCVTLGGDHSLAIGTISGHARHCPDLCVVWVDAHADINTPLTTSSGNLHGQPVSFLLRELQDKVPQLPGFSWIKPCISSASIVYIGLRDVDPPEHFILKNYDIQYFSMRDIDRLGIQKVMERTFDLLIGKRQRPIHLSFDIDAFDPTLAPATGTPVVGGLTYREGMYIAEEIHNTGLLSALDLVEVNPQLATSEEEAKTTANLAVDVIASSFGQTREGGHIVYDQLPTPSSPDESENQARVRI
The experiment can be described thus: in vitro enzyme assay to detect the production of urea directly proportional to the activity of Arginase II. Further: in the data most compounds retested in dose-response had high values. It counts as functional. Conditions: 33.3 µM.

Experiment [7] deals with T3, Proteasome subunit beta (Trypanosoma cruzi) (UniProt O96673).
T3 sequence (whole entry): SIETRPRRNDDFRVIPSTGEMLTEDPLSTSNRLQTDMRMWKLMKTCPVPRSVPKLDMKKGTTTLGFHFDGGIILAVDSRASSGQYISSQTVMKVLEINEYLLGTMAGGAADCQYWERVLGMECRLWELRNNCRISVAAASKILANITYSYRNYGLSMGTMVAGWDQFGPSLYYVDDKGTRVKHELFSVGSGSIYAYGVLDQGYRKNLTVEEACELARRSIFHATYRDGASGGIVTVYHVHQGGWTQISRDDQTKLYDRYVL
Briefly: Trypanosoma cruzi proteasome chymotrypsin-like activity (TcProtChymo) assay. Further: in the data most compounds retested in dose-response had high values. It is filed as functional. The note with it: 9.37 µM.

The species entered for experiment [8] is Homo sapiens. Briefly: To identify inhibition of the IFN signalling (Jak-Stat) pathway via expression of an eGFP reporter gene under the control of an IFN-stimulated response element (ISRE) containing MxA promoter. It counts as functional. The note with it: 30 µM.
The target in experiment [9] is T4, Tyrosyl-tRNA synthetase, putative (Trypanosoma cruzi (strain CL Brener)) (UniProt Q4DSP6).
T4 sequence (whole entry): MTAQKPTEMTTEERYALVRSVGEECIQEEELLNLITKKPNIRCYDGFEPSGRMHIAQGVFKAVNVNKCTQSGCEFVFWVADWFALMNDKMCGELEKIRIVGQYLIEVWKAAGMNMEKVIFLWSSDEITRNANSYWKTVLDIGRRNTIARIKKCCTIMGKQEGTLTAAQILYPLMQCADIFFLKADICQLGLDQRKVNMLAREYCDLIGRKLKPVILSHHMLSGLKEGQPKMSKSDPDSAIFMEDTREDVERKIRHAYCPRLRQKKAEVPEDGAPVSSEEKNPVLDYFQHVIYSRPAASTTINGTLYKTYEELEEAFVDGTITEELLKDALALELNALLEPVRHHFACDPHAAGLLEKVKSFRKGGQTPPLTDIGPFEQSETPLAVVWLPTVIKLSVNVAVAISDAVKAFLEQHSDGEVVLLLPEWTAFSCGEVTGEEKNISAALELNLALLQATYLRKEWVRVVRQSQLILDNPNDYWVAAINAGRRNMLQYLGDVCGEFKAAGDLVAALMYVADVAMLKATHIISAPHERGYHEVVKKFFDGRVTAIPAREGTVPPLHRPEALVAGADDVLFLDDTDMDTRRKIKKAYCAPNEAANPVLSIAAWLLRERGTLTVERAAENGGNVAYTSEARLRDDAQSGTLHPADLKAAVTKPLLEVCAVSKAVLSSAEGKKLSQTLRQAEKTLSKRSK
The experiment can be described thus: Trypanosoma cruzi tyrosyl tRNA synthetase (TcYRS) _High Tyrosine SOP. Further: in the data most compounds retested in dose-response had high values. It is filed as functional. The note with it: 30 µM.

The target of experiment [10] is T4, Tyrosyl-tRNA synthetase, putative (Trypanosoma cruzi (strain CL Brener)). Briefly: Trypanosoma cruzi tyrosyl tRNA synthetase (TcYRS) SOP. It counts as functional. Conditions: 30 µM.
Experiment [11] deals with Chromo domain-containing protein 1 (Saccharomyces cerevisiae (strain ATCC 204508 / S288c) (Baker's yeast)) (UniProt P32657). The experiment can be described thus: ScCHD-1 Enzyme Inhibition Assay. Further: in the data most compounds retested in dose-response had high values. It is filed as functional. Conditions: 30 µM.

For some of these results: Potency and affinity values are given separately.

Chain of Sialic acid-binding Ig-like lectin 9 (Homo sapiens) (Q9Y336 whole entry): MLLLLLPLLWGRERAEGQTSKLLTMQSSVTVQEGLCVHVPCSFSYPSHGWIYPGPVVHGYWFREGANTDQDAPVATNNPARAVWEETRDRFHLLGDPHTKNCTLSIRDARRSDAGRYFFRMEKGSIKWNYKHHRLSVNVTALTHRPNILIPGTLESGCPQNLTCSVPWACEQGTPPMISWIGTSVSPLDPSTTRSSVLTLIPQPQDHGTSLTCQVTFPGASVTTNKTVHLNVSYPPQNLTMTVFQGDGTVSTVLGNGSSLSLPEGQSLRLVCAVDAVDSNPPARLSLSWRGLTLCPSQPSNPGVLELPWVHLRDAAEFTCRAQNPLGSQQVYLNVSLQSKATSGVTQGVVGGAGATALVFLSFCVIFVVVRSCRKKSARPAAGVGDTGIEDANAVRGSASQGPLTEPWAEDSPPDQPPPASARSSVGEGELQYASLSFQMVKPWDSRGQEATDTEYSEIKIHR
Chain of Protein translocase subunit SecA (Escherichia coli (strain K12)) (P10408 whole entry): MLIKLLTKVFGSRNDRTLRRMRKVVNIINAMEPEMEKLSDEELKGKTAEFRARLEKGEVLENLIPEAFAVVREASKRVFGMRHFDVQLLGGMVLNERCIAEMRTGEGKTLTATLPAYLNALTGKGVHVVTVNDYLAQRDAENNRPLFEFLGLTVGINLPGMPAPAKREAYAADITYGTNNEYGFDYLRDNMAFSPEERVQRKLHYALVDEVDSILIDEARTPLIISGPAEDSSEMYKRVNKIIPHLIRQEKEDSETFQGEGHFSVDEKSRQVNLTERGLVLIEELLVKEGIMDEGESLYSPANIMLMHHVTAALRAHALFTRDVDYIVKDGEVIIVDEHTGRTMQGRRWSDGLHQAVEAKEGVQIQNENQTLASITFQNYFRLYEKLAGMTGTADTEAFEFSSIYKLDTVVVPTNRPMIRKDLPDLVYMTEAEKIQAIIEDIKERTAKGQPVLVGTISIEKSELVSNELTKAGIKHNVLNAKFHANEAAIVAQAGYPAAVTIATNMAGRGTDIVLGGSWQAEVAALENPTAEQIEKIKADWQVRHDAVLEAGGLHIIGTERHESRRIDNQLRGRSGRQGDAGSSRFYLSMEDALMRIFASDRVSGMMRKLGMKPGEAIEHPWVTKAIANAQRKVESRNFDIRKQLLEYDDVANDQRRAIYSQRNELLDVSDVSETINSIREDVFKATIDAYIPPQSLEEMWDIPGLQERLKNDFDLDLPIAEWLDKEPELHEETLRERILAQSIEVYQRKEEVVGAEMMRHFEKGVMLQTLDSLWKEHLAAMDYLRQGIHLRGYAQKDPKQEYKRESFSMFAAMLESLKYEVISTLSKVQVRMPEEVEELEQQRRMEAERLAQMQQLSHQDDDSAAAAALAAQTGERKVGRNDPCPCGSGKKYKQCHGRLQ
Chain of Chromo domain-containing protein 1 (Saccharomyces cerevisiae (strain ATCC 204508 / S288c) (Baker's yeast)) (P32657 whole entry, the tested form may be a part): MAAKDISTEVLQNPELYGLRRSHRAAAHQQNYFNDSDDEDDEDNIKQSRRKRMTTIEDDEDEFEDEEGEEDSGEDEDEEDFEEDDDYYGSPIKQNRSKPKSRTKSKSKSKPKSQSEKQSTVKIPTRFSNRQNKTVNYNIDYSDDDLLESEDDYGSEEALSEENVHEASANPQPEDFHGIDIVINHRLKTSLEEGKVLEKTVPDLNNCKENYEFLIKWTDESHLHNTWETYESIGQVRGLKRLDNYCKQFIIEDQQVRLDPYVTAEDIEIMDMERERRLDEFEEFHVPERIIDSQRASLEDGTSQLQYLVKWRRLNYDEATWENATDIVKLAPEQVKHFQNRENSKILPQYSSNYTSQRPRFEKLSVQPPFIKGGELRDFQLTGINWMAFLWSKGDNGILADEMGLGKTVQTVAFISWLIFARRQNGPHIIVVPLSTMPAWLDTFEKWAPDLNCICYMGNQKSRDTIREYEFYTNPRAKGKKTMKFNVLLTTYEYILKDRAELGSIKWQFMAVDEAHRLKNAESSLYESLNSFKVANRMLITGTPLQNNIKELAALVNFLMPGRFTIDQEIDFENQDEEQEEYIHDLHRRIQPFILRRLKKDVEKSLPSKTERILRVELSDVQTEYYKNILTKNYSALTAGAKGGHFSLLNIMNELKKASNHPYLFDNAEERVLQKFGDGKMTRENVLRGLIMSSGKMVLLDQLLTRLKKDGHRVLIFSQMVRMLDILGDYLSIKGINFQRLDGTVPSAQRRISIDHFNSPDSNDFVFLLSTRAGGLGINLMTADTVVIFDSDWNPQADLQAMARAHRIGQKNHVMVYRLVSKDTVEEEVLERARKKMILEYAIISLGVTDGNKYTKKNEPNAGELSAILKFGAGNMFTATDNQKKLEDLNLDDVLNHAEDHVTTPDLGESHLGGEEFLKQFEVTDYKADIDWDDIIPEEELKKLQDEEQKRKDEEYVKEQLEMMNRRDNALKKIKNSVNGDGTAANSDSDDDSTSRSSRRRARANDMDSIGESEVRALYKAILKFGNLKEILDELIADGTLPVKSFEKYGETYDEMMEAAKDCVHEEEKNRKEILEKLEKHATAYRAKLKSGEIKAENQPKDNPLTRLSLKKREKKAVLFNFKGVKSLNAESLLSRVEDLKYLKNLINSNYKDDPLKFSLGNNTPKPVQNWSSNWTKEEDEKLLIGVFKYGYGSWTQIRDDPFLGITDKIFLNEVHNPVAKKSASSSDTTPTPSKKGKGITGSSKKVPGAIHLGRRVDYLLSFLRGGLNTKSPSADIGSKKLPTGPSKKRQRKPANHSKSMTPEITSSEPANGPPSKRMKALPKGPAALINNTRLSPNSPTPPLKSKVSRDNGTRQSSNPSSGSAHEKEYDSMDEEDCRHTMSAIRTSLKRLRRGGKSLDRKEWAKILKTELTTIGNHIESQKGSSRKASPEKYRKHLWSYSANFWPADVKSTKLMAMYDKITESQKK

In the case of `CC(C)Nc1nc(N2CCCC2)nc2c1CN(C(C)C)CC2`, the Percent Effect was 1.43% in experiment [1]; -2.67% in experiment [2]; -5.03% in experiment [3]; 21.2% in experiment [4]; 4.63% in experiment [5]; -29.6% in experiment [6]. The Percent Effect is 14.7% in experiment [7]; -15.2% in experiment [8]; 5.21% in experiment [9]; -2.5% in experiment [10]; -5.55% in [11].
With `CCc1nc(CN(C)CC(c2cccs2)N2CCOCC2)no1` (stereo unspecified), the Percent Effect in experiment [1] was -2.58%; in [2] it was 27%; in [3], -3.84%; in experiment [4], -3.75%; in experiment [5] it was 1.76%; in experiment [6] it was -2.4%. Besides, the Percent Effect was 10.6% in experiment [7]; 13.9% in experiment [8]; 6.93% in experiment [9]; 23.2% in [10]; -7.57% in experiment [11].
In the case of `CCc1noc(CN2CCCC2c2noc(C3CC3)n2)n1` (stereo unspecified), the Percent Effect in [1] was 0.214%; in [2], 21.6%; in experiment [3] it was -11.2%; in experiment [4], -6.88%; in [5], 3.68%; in experiment [6] it was -10%. In addition, the Percent Effect is 12.8% in experiment [7]; 19.7% in experiment [8]; 9.36% in experiment [9]; 18.5% in [10]; -9.57% in [11].
Take `O=C(c1cnccn1)N1C[C@@H]2CC[C@H](C1)N(C(=O)Cc1ccsc1)C2`: the Percent Effect is -5.86% in experiment [1]; 2.6% in [2]; 5.34% in experiment [3]; 4.9% in experiment [4]; -4.82% in experiment [5]; -16.6% in experiment [6]. Further, the Percent Effect in [7] was 9.32%; in experiment [8], 8.73%; in experiment [9], 5.38%; in experiment [10] it was 3.7%; in [11], -0.624%.
In the case of `COc1ccc(C2(CNC(C)c3nnc(C)o3)CCCCC2)cc1` (stereo unspecified), the Percent Effect in experiment [1] is -1.33%; in experiment [2] it was -8.11%; in experiment [3] it was -8.86%; in experiment [4], 6.11%; in experiment [5], 8.69%; in [6] it was -4.76%. For the same compound, the Percent Effect in experiment [7] stood at 6.03%; in experiment [8] it was 5.78%; in experiment [9], 0.529%; in experiment [10], 0%; in experiment [11], 0.233%.
Consider `COC(=O)C(c1cc(F)ccc1F)N(C)C(=O)c1csnn1` (stereo unspecified), for which the Percent Effect in experiment [1] is 1.09%; in [2], 16.5%; in [3], 3.37%; in experiment [4], -5.43%; in [5], -5.64%; in [6] it was -1.5%. For the same compound, the Percent Effect was 14.4% in experiment [7]; 21.4% in experiment [8]; 6.25% in [9]; 12.7% in experiment [10]; -27.1% in [11].
With `CCN(CC)C(=O)CCc1c(C)nc2cc(O)nn2c1C`, the Percent Effect in experiment [1] was -1.3%; in [2], 0%; in experiment [3], -288%; in experiment [4] it was 0.0855%; in experiment [5], -3.99%; in experiment [6] it was -1.18%. The Percent Effect in experiment [7] is 24.1%; in experiment [8], 3.53%; in experiment [9], 4.25%; in experiment [10], 7.79%; in experiment [11], -6.56%.
Regarding `C=C1c2ccccc2C(=O)N1CCC(=O)N1CCNC(=O)C1`, the Percent Effect was -2.89% in [1]; 15.8% in experiment [2]; -1.19% in experiment [3]; 3.39% in experiment [4]; -2.07% in experiment [5]; 6.51% in experiment [6]. Further, the Percent Effect was 29.6% in [7]; -7.94% in experiment [8]; 6.37% in experiment [9]; 17.1% in experiment [10]; -3.42% in experiment [11].
As for `Cc1c(C(=O)N2CCCC2c2cnn(C)c2)nnn1-c1ccccc1` (stereo unspecified), the Percent Effect in [1] is -5.12%; in experiment [2] it was 13.5%; in experiment [3] it was -11.2%; in experiment [4], 15.4%; in experiment [5], 4.55%; in [6], -3.14%. Also, the Percent Effect in [7] is 9.87%; in experiment [8] it was 8.27%; in experiment [9], 0.99%; in [10], 13.4%; in [11] it was -7.97%.
With `CC(C)(C)SCCCC(=O)N1CCC(Nc2cccnn2)CC1`, the Percent Effect is -1.17% in [1]; -2.7% in experiment [2]; -6.83% in experiment [3]; 13.1% in [4]; 0.283% in [5]; -1.6% in [6]. The Percent Effect was -1.98% in experiment [7]; 8.77% in [8]; 4.43% in experiment [9]; 6.17% in experiment [10]; 0.803% in experiment [11].
On to `Cn1nccc1C(=O)N1CCOC(Cc2cccnc2)C1` (stereo unspecified), for which the Percent Effect in experiment [1] is -5.75%; in experiment [2], 10.7%; in experiment [3], -3.23%; in experiment [4], 4.56%; in [5] it was 5.91%; in experiment [6] it was -3.03%. The Percent Effect was -4.85% in experiment [7]; 7.36% in experiment [8]; 6.38% in [9]; 16.7% in experiment [10]; -7.31% in experiment [11].

These data come from ChEMBL document CHEMBL3988442, “University of Dundee, Small-Polar-MMV Screening Library” (2021).
